Only a sample is shown.
aSyn 5UTR act: Activators working through SNCA 5'UTR binding (MLPCN); alpha-synuclein 5'UTR reporter, activators screen; activity score, % (tested at 7.5 µM), hits read low; 300,000 compounds, 7.1% hits; in the data active = activity score below about -60%
Starred values were filed as active, the others as inactive.

Screening Cc1ccc(NC(=S)Nc2ccccn2)c(C)c1 returned aSyn 5UTR act -146.9*.
`C/C(=N\NC(=O)c1ccccc1)c1ccccc1Br` gave aSyn 5UTR act -101.7*.
O=C(/C=C/c1ccc2c(c1)OCCCO2)c1ccc2ccccc2c1O was read as aSyn 5UTR act -157.8*.
O=C(Cc1ccccc1)Nc1nc2ccccc2s1 was read as aSyn 5UTR act -102.2*.
`COc1ccc(C2=CC(c3ccc(F)cc3)n3nnnc3N2)cc1` (stereo not given) gave aSyn 5UTR act -130.2*.
Clc1ccc2[nH]c3c(NCCCN4CCOCC4)ncnc3c2c1 was read as aSyn 5UTR act -62.4*.
CCOC(=O)c1c(C)[nH]c(N=Nc2ccc(C)cc2C)c1C was read as aSyn 5UTR act -105.7*.
`COc1cc(/C=N/NC(=O)c2ccncc2)ccc1OCC(=O)Nc1ccccc1` gave aSyn 5UTR act -100.2*.
Screening Cc1ccc2sc3ccc(NC(=O)c4ccccc4Cl)cc3c(=O)c2c1 returned aSyn 5UTR act -109.1*.
CC1(C)C=Cc2cc3ccc(=O)oc3cc2O1 was read as aSyn 5UTR act -110.8*.
`Cc1ccc(C2NC(=O)c3c(sc(C)c3C)N2)c(O)c1` (stereo not given) gave aSyn 5UTR act -233.6*.
For Cc1cccc(-c2nnc(SCC(=O)N3CCOCC3)o2)c1 the results were aSyn 5UTR act -70.2*.
For CC(C)(C)C(=O)NC(=S)Nc1cccc(C(=O)O)c1 the results were aSyn 5UTR act -160.7*.
Screening Cc1c(C(N)=O)sc2nc(-c3ccccc3)cn12 returned aSyn 5UTR act -104.6*.
`Cn1ncc(Oc2ccc([N+](=O)[O-])cc2)c(Cl)c1=O` gave aSyn 5UTR act -65.8*.
COc1ccc(NC(=O)N2CCn3c2nc2ccccc23)cc1 was read as aSyn 5UTR act -63.9*.
For Cc1cc(NC(=O)Nc2ccc(C)c(C)c2)no1 the results were aSyn 5UTR act -122.7*.
COc1ccc2oc(=O)c(-c3nnc(NCc4ccco4)s3)cc2c1 was read as aSyn 5UTR act -252.9*.
For CCCN(C(=O)c1ccco1)c1nnc(-c2ccccc2C)s1 the results were aSyn 5UTR act -89.2*.
Nc1ccc(C(=O)N/N=C/c2cn(Cc3ccccc3F)c3ccccc23)cc1 was read as aSyn 5UTR act 72.4.
Screening O=[N+]([O-])c1ccc(C(O)CSC(=S)N2CCCCC2)cc1 (stereo not given) returned aSyn 5UTR act -181.3*.
For COc1ccc2[nH]c3c(NCc4ccco4)ncnc3c2c1 the results were aSyn 5UTR act -112.6*.
`O=C(c1cc([N+](=O)[O-])ccc1N1CCOCC1)N1CCN(c2ccccc2)CC1` gave aSyn 5UTR act 91.4.
`COc1ccc(NC(=O)OC(C)C)cc1` gave aSyn 5UTR act -69.5*.
CCOCCCNC(=O)c1cccc(OC2CCN(S(C)(=O)=O)CC2)c1 was read as aSyn 5UTR act -150.5*.
Screening Cc1ccc(NC(=O)C2C3/C=C\CCCCC32)cc1 (stereo not given) returned aSyn 5UTR act -82.6*.
Screening CC(C)(C)C1CCC(OC(=O)CN2CCCCC2)CC1 (stereo not given) returned aSyn 5UTR act -63.3*.
Screening COc1ccc(-c2cc(-c3cc(OC)ccc3O)[nH]n2)cc1 returned aSyn 5UTR act -199.2*.
For CCN(CC)c1ccc2cc(-c3nc4ccccc4n3C)c(=O)oc2c1 the results were aSyn 5UTR act -226.5*.
`CSc1ccc(/C=N/Nc2ccc(Cl)c(C(=O)O)c2)cc1` gave aSyn 5UTR act -134.0*.
For CCc1nc2oc3ccccc3c(=O)c2cc1C(=O)OC the results were aSyn 5UTR act -155.9*.
Screening O=C(Nc1nccs1)c1ccc2nccnc2c1 returned aSyn 5UTR act -160.6*.
For O=C(NCCc1ccccn1)c1cc2ccccc2o1 the results were aSyn 5UTR act -101.7*.
`Cc1ccc(OCC(=O)Nc2cccc(O)c2)cc1C` gave aSyn 5UTR act -172.1*.
For COc1cc(SC)ccc1C(=O)NCC1CCCCC1 the results were aSyn 5UTR act -67.2*.
For O=C(Nc1nccs1)c1ccc(COc2c(F)c(F)cc(F)c2F)cc1 the results were aSyn 5UTR act -107.3*.
For N/C(=N\OC(=O)C1CCCCC1)c1ccc(Cl)cc1 the results were aSyn 5UTR act -138.3*.
`COC(=O)/C(=C\c1ccc(O)cc1)c1nc2ccccc2[nH]1` gave aSyn 5UTR act -185.8*.
`CCCCCn1cnc2sc(CC)cc2c1=O` gave aSyn 5UTR act -168.8*.
For CCOC(=O)c1c2c(n(C)c1COC)C(=O)C(=O)c1ccc(Br)cc1-2 the results were aSyn 5UTR act 92.1.
O=C1CC(/C=C/c2ccccc2)=Nc2ccccc2N1 was read as aSyn 5UTR act -252.2*.
Screening c1ccc(-c2nc3ccccc3o2)nc1 returned aSyn 5UTR act -70.0*.
Screening O=C(NCC1CCOCC1)c1ccc2nc(Cc3cccc(Cl)c3)oc2c1 returned aSyn 5UTR act -79.4*.
For S=C(NCCc1ccccc1)Nc1ccc(Cl)cc1 the results were aSyn 5UTR act -135.0*.
Screening O=[N+]([O-])c1ccc(-c2ccc(/C=N/O)o2)cc1 returned aSyn 5UTR act -95.3*.
Screening CC(C)(C)C(=O)c1cnc(Nc2ccccc2Cl)s1 returned aSyn 5UTR act -145.8*.
For O=C(NC1CCCC1)c1ccc(CSCc2ccccc2F)o1 the results were aSyn 5UTR act -62.6*.
For CCC(C)NC(=O)c1cc2cc3ccc(OC)cc3nc2o1 (stereo not given) the results were aSyn 5UTR act -146.9*.
Screening O=[N+]([O-])c1ccc(-c2cn(-c3ccccc3F)c(=S)[nH]2)cc1 returned aSyn 5UTR act -93.8*.
For CN(C)C(=S)Nc1ccc2ccccc2c1 the results were aSyn 5UTR act -66.6*.
For Cc1ccc2oc(-c3cccc(NC(=O)c4ccc(Br)o4)c3)nc2c1 the results were aSyn 5UTR act -93.7*.
CCN1CCN(Cc2ccc(NC(=O)c3cc(NC(=O)c4cc(-c5ccc(OC)cc5)n[nH]4)cc(OC)c3)cc2C(F)(F)F)CC1 was read as aSyn 5UTR act 106.2.
`COc1ccc(C(=O)Nn2cnc3ccccc3c2=O)c(OC)c1` gave aSyn 5UTR act -88.0*.
Screening COc1ccc2cc(CCC(C)=O)ccc2c1 returned aSyn 5UTR act -126.2*.
For CS(=O)(=O)c1cnc2c(-c3ccsc3)cnn2c1N the results were aSyn 5UTR act -85.5*.
`CCCSc1nc2c(cnn2-c2ccccc2)c(=O)n1N` gave aSyn 5UTR act -83.0*.
`COc1cccc(CSc2nc3ccccc3cc2C=O)c1` gave aSyn 5UTR act 71.0.
For c1ccc(Nc2nc3ccccc3[nH]2)nc1 the results were aSyn 5UTR act -168.9*.
COc1ccc(C(=O)Nc2ccnc(-c3cccnc3)n2)cc1 was read as aSyn 5UTR act -166.0*.
For CCCCC(=O)Nc1sc2c(c1C(N)=O)CCC2 the results were aSyn 5UTR act -85.2*.
For CCOc1ccc(CNc2nc3ccccc3n2C)cc1 the results were aSyn 5UTR act -125.2*.
CCN1/C(=C/c2ccc3cc(C)ccc3[n+]2CC)Sc2ccc3sccc3c21 was read as aSyn 5UTR act 130.8.
Cc1[nH]n(C(N)=S)c(=O)c1N=Nc1cccc(Cl)c1 was read as aSyn 5UTR act -126.4*.
`Cc1ccc(S(=O)(=O)c2nc(S(=O)(=O)c3ccc(C)cc3)c(N3CCN(CCO)CC3)s2)cc1` gave aSyn 5UTR act -63.9*.
`O=c1c(-c2ccc(O)cc2)coc2cc(OC3OC(CO)C(O)C(O)C3O)ccc12` (stereo not given) gave aSyn 5UTR act -82.2*.
Screening CC(C)CCNC(=S)Nc1ccc([N+](=O)[O-])cc1 returned aSyn 5UTR act -63.1*.
Screening O=c1c2ccccc2oc2ccc(-c3ccc4[nH]ccc4c3)cc12 returned aSyn 5UTR act -154.1*.
